# Measured values as given in PubChem BioAssay AID2551 (National Center for Advancing Translational Sciences (NCATS), 2010).
# About 17,000 (5.5%) of roughly 310,000 compounds were called active. Roughly 11% stayed inconclusive and do not appear here. This is one part of a sample in which actives are shown more often than they occur. Unmarked numbers belong to inactive results. Calls follow the shape of the dose curve; as a rule, active = well fitted inhibition curve with a large enough effect; inconclusive = small, poorly fitted or top-dose-only effect, or effect the other way; inactive = no such curve, though single readings can be large or run the other way.
# Target: Nuclear receptor ROR-gamma (Mus musculus) (UniProt P51450)
# Experiment: qHTS for inhibitors of ROR gamma transcriptional activity; also: nearly all actives have a fitted effect of over 60% in size
# Conditions: Drosophila S2 Gal4-RORgamma UAS-luciferase reporter, 20 h; series mostly up to 53.6 µM; activity change, negative = inhibition: at the top concentration
# Summary of the method: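 Stable Schneider cell line, Gal4 DNA-binding domain fused to ROR gamma, UAS-luciferase. Cmpd 1 hr RT → CuSO4 700 uM final → 20 hr RT → luciferase reagent 10 min → luminescence.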
# % is scaled to controls: 0 for no effect and ±100 for the full control effect; potency is read from the fitted curve at half-maximal effect.
# Sequence of Nuclear receptor ROR-gamma (Mus musculus) (P51450 whole entry, looked up): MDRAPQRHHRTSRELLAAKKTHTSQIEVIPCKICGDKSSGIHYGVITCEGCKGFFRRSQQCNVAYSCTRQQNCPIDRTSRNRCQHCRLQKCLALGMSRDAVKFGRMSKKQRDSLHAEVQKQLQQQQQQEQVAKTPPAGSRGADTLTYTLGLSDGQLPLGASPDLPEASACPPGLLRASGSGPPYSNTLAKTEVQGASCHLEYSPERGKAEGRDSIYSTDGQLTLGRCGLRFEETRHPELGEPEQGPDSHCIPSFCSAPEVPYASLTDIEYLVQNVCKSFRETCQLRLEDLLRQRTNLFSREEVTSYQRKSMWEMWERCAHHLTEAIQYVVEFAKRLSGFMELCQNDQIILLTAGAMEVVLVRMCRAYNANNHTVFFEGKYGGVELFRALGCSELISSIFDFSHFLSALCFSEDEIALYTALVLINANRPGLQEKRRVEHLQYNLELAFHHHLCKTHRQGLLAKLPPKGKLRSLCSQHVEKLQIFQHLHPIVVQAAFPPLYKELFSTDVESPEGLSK
Structure (SMILES),"activity change, negative = inhibition",Potency
CC1CCCCC1NC(=O)CCS(=O)(=O)c1ccc2c(c1)NC(=O)CO2 (centres undefined),-15.6%,–
O=C(NCCNc1ccccc1[N+](=O)[O-])c1ccccc1F,20.5%,–
Cn1cc(S(=O)(=O)Nc2ccc(Cl)cc2Cl)c(=O)n(C)c1=O,-23.8%,–
COc1ccc(C(=O)Nc2c(N)nc(SCC(=O)Nc3ccc(C(C)=O)cc3)[nH]c2=O)cc1,-19.8%,–
Cc1ccc(Nc2ccccc2N)cc1,–,11.2 µM (active)
O=C(O)CCC(=O)NCc1ccc2[nH]c3c(c2c1)CCCC3,-10.5%,–
Cc1ccccc1NC(=O)Nc1ccccc1N1CCCCC1,-4.44%,–
COc1ccc(C2NC(=O)N(C)C(C)=C2[N+](=O)[O-])cc1 (centres undefined),-29.9%,–
Cc1cc(C)cc(N(CCC#N)C(=O)CN2C(=O)NC3(CCCC3)C2=O)c1,-9.67%,–
Cc1ccc(C)c(N2CCN(C(=O)CCCn3c(=O)c4cccn4c4cccnc43)CC2)c1,33%,–
CCOC(=O)N1CCC(N2Cc3cccc(C(=O)Nc4c(C)cccc4CC)c3C2=O)CC1,-1.98%,–
COc1ccc(-c2cc(C(F)(F)F)nc(S(C)(=O)=O)n2)cc1OC,–,1.78 µM (active)
COc1ccc2nc(Nc3nc(-c4cc5ccccc5oc4=O)cs3)sc2c1,–,7.08 µM (active)
O=C(NCCN1CCOC1=O)C1CCC(=O)N(CCc2ccc(Cl)cc2)C1 (centres undefined),3.94%,–
CCOC(=O)N1CCN(Cc2nc3cc(NC(C)=O)ccc3n2C)CC1,3.25%,–
COc1ccc(CCC(C)N2CCc3ccccc3C2)cc1 (centres undefined),9.94%,–
CN(C)N1C(N)=C(C#N)C(c2ccc(Br)cc2)C2=C1CCCC2=O (centres undefined),3.08%,–
O=C(CCl)NNc1cccc(Cl)n1,30%,–
Cc1ccc(Nc2nc(-c3ccc(O)cc3O)cs2)nc1,–,8.91 µM (active)
CC(=O)c1ccc(N2CCN(C(=O)C3CCN(S(=O)(=O)c4ccc5c(c4)CC(C)N5C(=O)C4CC4)CC3)CC2)cc1 (centres undefined),42.1%,–
Cc1cc(N=Nc2ccc3ccccc3c2)ccc1O,–,11.2 µM (active)
CCCC1CCC(=NNC(=S)NCCc2ccccc2)CC1 (centres undefined),–,5.01 µM (active)
Cc1cccc2sc(N(CCCN(C)C)C(=O)CCS(=O)(=O)c3ccccc3)nc12,–,10 µM (active)

Structure (SMILES),"activity change, negative = inhibition",Potency
S=c1[nH]c(-c2cccs2)cn1-c1ccccc1,–,5.01 µM (active)
CC(OC(=O)c1ccc2noc(-c3ccccc3)c2c1)C(N)=O (centres undefined),29.6%,–
CC(=O)c1ccc(N2CCN(C(=O)CCc3ccccc3)CC2)cc1,23.9%,–
CCOC(=O)N1CCN(C(=O)c2cn(C)c3ccc(S(=O)(=O)N4CCCC4)cc3c2=O)CC1,-31.5%,–
CCCCC(c1nnnn1CS(=O)(=O)c1ccc(C)cc1)N1CCC(C(N)=O)CC1 (centres undefined),-7.67%,–
CCOC(=O)c1ccc(NC(=O)Cn2nnc(-c3ccc(C)cc3)n2)cc1,-13.1%,–
CCCCNC(=O)c1cn(CC)c2cc(N3CCN(C(=O)c4ccco4)CC3)c(F)cc2c1=O,4.18%,–
CCCCNC(=O)C1CCC(=O)N1CCc1ccccc1 (centres undefined),-0.936%,–
O=C(CN1CCCC1)Nc1sc2c(c1C(=O)Nc1ccccc1)CCCC2,–,5.01 µM (active)
OCC1(CCOc2ccccc2)CCN(Cc2cn[nH]c2-c2ccccc2)CC1,18.3%,–
CC1CCN(Cc2nc(-c3ccc(Cl)cc3)no2)CC1,-0.501%,–
CCOc1ccc(-n2c(SCC(=O)Nc3ccc(OC)cc3)nc3sc4c(c3c2=O)CCN(C)C4)cc1,11.9%,–
Cc1cc(=O)[nH]c(N/N=C/c2ccc3c(c2)OCCO3)n1,-29.2%,–
O=C(Nc1c2c(nn1-c1ccccc1)CS(=O)(=O)C2)C1CCCC1,-9.49%,–
COc1ccc2nc(NC(=O)[C@@H]3CCCN3C(=O)c3cccs3)sc2c1,40.9%,–
O=C(O)c1ccccc1-c1ccccc1C(=O)NCCc1ccccc1,31.7%,–
COc1ccc(-c2cc(C(=O)NCCCN3CCOCC3)no2)cc1,-20.5%,–
Cc1nc(-c2ccc(F)cc2)c(CC(=O)N2CCN(S(=O)(=O)c3ccc(F)cc3)CC2)s1,33.3%,–
COc1ccc(OC)c(CNC(=O)Cn2nc(C)c3c(C)n(-c4ccc(C)cc4)nc3c2=O)c1,33.3%,–
CC(C)(C)C1CCC(=NNC(=O)c2ccc(Br)o2)CC1 (centres undefined),-20.7%,–
O=C1N/C(=N\N=C\c2ccco2)SC1Cc1ccc(F)cc1 (centres undefined),–,1 µM (active)
CSc1ccc(S(=O)(=O)N2CCC(C(=O)NCc3ccncc3)CC2)cc1,18.3%,–
O=C(NCCCc1ccccc1)C(=O)c1c[nH]c2ccccc12,15.9%,–

Structure (SMILES),"activity change, negative = inhibition",Potency
N#C/C(=C(/O)COC(=O)COc1ccc(Cl)cc1)c1nc2ccccc2[nH]1,–,8.91 µM (active)
O=C(Nc1ccc(Cl)cn1)c1cnn2cccnc12,11.5%,–
Cc1ccc(NC(=O)c2csc3c2CCCC3)cc1,12.7%,–
O=C(N/N=C/C=C/c1ccco1)c1cccs1,–,5.01 µM (active)
Cc1ccc(-c2cc(C(=O)N/N=C/C=C/c3ccccc3)n[nH]2)o1,–,7.08 µM (active)
Cc1ccc(CNC(=O)Cc2cn(C)c3ccccc23)cc1,24.8%,–
OCCN1CCN(c2nnc(-c3ccccc3)c3ccccc23)CC1,-1.93%,–
CC(=O)Nc1ccc(NC(=O)COc2ccc(-c3ccccc3)cc2)cc1,-2.09%,–
CCOc1cc2[nH]c(=S)n(CCCN3CCCC3=O)c(=O)c2cc1OCC,-1.37%,–
O=C(CN1C(=O)CSC1=O)N1CCCC(Nc2ccc(F)cc2)C1 (centres undefined),18%,–
O=C(N/N=C\C1CC=CCC1)c1ccc(Br)o1 (centres undefined),-8.11%,–
COc1ccc(NC(=O)NN2CCN(C)CC2)c(OC)c1,10.2%,–
Cc1[nH]c(C)c(S(=O)(=O)N2CCC(C)CC2)c1C(=O)N1CCCC1,-11.5%,–
COc1ccc(-c2cn(-c3ccc(C)cc3)c(=O)n2CC(=O)Nc2ccc(OC)c(OC)c2)cc1,51%,–
CCCCCn1c(=O)c(C(=O)OCC)c(Cl)c2ccccc21,4.9%,–
O=C(N/N=C/c1ccc(OC(=O)c2ccccc2Cl)cc1)c1ccc(O)cc1,-20.7%,–
Cc1nnsc1C(=O)N/N=C/c1cccc(C(F)(F)F)c1,22.6%,–
COc1ccccc1N=Cc1c(O)c2ccccc2oc1=O,-38.7%,–
CC(/C=N/NC(=O)c1ccncc1)=C\c1ccco1,-2.2%,–
COC(=O)COc1ccc2c(=O)c(Oc3ccccc3Br)coc2c1,-14.6%,–
CCOC(=O)c1c(C)[nH]c2c1-c1ccccc1C(=O)C2=O,–,3.55 µM (active)
O=C(O)/C=C/C(=O)Nc1ccc(F)cc1F,10.8%,–
CCCCNC(=O)CN1C(=O)NC(Cc2ccccc2)(Cc2ccccc2)C1=O,1.1%,–
